# Measured values as given in PubChem BioAssay (EPA / NIEHS).
# Results filed as inconclusive are left out. Activity calls are given as the source filed them. How the source made its calls: active means hit-call score of the fitted dose curve at least 0.9, where 1 is the maximum; inconclusive means response in the unintended direction; inactive means score below 0.9.
# Assays:
# NCBI gene 100848466 = assay: NVS_NR_bPR: NovaScreen (NVS) Nuclear Receptor Binding Assay for bovine Progextron Receptor (PR) (AID 2283343);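 on AC50: actives lower bound radioligand signal below DMSO meaning displacement of the label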
# How it was run: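 Steps: bovine uterine membranes were dosed with chemical alongside radioligand, incubated 18 hours, then radiodetected by scintillation counting. Initial testing used 25 uM in duplicate; confirmed actives were rerun as concentration series.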
# [1] = molecular target: chimpanzee Androgen Receptor (AR), AR (gene 747460) (UniProt O97775); assay: NVS_NR_cAR: NovaScreen (NVS) Nuclear Receptor Binding Assay for chimpanzee Androgen Receptor (AR) (AID 2283346);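 further: radioligand displacement from AR measured by scintillation counting in a cell-free assay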
# Sequence of chimpanzee Androgen Receptor (AR), AR (gene 747460) (O97775 whole entry, looked up): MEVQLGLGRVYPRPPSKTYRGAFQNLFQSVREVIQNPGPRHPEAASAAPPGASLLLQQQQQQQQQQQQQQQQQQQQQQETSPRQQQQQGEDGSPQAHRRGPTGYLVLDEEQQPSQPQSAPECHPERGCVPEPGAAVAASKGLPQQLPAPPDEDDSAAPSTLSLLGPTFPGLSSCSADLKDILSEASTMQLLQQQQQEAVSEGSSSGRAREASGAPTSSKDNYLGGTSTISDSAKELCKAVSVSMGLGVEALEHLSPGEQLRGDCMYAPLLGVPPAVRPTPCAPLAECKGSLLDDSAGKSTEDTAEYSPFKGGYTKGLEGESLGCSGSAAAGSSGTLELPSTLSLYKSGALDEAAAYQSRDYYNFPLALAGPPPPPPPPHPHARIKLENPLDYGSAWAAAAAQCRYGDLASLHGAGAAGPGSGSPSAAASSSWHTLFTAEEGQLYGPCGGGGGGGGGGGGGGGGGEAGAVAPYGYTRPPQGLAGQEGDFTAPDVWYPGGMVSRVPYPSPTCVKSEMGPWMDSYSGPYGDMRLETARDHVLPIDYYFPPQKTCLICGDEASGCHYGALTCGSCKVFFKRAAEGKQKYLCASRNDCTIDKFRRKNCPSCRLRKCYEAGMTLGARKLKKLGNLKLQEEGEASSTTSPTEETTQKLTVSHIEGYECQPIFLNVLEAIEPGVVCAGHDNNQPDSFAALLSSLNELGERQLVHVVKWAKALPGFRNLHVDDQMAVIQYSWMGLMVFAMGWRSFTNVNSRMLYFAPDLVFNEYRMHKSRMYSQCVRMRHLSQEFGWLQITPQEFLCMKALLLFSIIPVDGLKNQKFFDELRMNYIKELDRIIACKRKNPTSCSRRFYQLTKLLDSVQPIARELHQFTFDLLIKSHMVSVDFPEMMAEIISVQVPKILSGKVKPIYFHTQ
# How it was run: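 Cell-free radioligand displacement using receptor protein extracted from Sf9/Sf21 cells; bound radioligand measured by scintillation counting 72 hours after chemical dosing. Loss of signal versus DMSO baseline indicates binding; primary screen single-concentration in duplicate at 25 uM, actives followed in concentration series.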
# [2] = molecular target: human Constitutive Androstane Receptor (CAR), NR1I3 (gene 9970) (UniProt Q14994); assay: NVS_NR_hCAR_Antagonist: NovaScreen (NVS) Nuclear Receptor Binding Assay for human Constitutive Androstane Receptor Antagonism (CAR) (AID 2283344)
# Sequence of human Constitutive Androstane Receptor (CAR), NR1I3 (gene 9970) (Q14994 whole entry, looked up): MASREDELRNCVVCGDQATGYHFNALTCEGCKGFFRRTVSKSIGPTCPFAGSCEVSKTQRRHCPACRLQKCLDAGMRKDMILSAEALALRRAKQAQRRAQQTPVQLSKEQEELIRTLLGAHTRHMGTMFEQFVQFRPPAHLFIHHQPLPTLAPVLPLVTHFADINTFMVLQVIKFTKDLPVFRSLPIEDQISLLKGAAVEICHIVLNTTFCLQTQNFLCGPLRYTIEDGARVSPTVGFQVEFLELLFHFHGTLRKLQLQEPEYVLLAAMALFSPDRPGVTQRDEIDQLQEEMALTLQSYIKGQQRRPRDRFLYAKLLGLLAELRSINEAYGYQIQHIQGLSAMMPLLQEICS
# How it was run: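 Single 25 uM duplicate primary screen, with concentration-series follow-up on actives. Cell-free binding format run in antagonist mode, TR-FRET signal taken 1 h post-dose; activity is signal loss relative to DMSO.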
# [3] = tested on: guinea pig Histamine Receptor (H2), gene 100729734; assay: NVS_GPCR_gH2: NovaScreen (NVS) G Protein-Coupled Receptor Assay for guinea pig Histamine Receptor (H2) (AID 2283342)
# How it was run: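 Guinea pig striatal membrane preparation with specific radioligand; bound counts measured by filtration and scintillation 1 h post-dosing, DMSO as baseline. Chemicals passing a 25 uM duplicate screen were titrated to a 50 uM maximum.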
# [4] = molecular target: bovine Estrogen Receptor (ER), ESR1 (gene 407238) (UniProt P49884); assay: NVS_NR_bER: NovaScreen (NVS) Nuclear Receptor Binding Assay for bovine Estrogen Receptor (ER) (AID 2283345);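 further: actives lower the bound radioligand count which means they displace the ER ligand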
# Sequence of bovine Estrogen Receptor (ER), ESR1 (gene 407238) (P49884 whole entry, looked up): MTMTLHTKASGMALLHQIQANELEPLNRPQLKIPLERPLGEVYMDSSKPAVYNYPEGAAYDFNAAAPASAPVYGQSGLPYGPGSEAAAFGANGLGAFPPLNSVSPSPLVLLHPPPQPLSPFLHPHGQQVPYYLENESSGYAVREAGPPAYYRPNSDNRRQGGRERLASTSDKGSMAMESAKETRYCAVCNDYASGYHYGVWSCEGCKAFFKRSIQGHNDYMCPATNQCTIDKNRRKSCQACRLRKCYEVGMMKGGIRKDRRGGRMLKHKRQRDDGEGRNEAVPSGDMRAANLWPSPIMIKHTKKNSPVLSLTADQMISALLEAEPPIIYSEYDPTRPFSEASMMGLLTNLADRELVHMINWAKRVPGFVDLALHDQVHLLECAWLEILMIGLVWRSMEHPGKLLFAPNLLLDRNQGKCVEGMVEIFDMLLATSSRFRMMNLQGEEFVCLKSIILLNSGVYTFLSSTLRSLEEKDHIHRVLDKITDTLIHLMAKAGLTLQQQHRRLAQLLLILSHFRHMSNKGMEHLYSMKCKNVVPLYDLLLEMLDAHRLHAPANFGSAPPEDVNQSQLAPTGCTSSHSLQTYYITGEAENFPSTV
# How it was run: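 Displacement of a radioligand from estrogen receptor in bovine uterine membrane preparations; scintillation signal taken at 18 hours, DMSO as baseline. Single-concentration duplicates (25 uM) preceded concentration-response follow-up of actives.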
# [5] = molecular target: Estrogen receptor (Homo sapiens) (UniProt P03372); assay: NVS_NR_hER: NovaScreen (NVS) Nuclear Receptor Binding Assay for human Estrogen Receptor (ER) (AID 2283348)
# Sequence of Estrogen receptor (Homo sapiens) (P03372 whole entry, looked up, the tested form may be a part): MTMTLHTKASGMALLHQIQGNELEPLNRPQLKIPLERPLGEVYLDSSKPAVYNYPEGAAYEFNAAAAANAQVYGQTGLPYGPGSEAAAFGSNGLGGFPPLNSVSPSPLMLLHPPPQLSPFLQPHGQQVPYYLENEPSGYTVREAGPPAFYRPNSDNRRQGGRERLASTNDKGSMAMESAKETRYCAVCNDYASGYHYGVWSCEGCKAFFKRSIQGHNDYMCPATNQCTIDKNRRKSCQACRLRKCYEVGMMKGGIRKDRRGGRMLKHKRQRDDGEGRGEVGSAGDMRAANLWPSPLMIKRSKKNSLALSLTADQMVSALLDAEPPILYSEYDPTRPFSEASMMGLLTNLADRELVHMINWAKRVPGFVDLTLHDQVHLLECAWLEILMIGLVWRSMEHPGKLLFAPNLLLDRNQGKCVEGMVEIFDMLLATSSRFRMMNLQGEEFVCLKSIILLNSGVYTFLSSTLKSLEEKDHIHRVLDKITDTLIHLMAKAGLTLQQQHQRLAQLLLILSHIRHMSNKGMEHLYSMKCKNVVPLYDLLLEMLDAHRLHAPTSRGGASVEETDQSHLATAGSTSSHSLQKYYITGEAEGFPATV
# How it was run: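 Radiodetection of ligand displacement in a lysate-based, cell-free format using MCF7 extracts, read at 18 hours. Duplicate 25 uM primary testing, then concentration series for actives.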
# [6] = molecular target: Estrogen receptor (Homo sapiens) (UniProt P03372); assay: OT_ER_ERaERa_1440: Odyssey Thera (OT) 24-hour HEK293T Protein-Complementation Assay for Estrogen Receptor-alpha/-alpha Homodimer (AID 2283349);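 further: hits raise fluorescence above DMSO for agonists and antagonists alike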
# How it was run: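 Stably transfected HEK293T; ERα LBD homodimer PCA. 24 h dosing, fluorescence intensity read, gain-of-signal vs DMSO.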
# [7] = molecular target: Estrogen receptor (Homo sapiens) (UniProt P03372); assay: OT_ER_ERaERa_0480: Odyssey Thera (OT) 8-hour HEK293T Protein-Complementation Assay for Estrogen Receptor-alpha/-alpha Homodimer (AID 2283351);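 further: rise in fluorescence from reassembled reporter fragments on ERα LBD homodimer in nucleus or whole cell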
# How it was run: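 Read-out: fluorescence intensity rise relative to DMSO, nuclear for agonists, nuclear plus cytoplasmic for antagonists. Construct is the ERα LBD (aa 310-547) homodimer fragment-complementation pair, stably expressed in HEK293T; exposure 8 h.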
# [8] = molecular target: Estrogen receptor (Homo sapiens) + Estrogen receptor beta (Homo sapiens) (UniProt P03372+Q92731); assay: OT_ER_ERaERb_0480: Odyssey Thera (OT) 8-hour HEK293T Protein-Complementation Assay for Estrogen Receptor-alpha/-beta Heterodimer (AID 2283352)
# Sequence of Estrogen receptor (Homo sapiens) + Estrogen receptor beta (Homo sapiens) (P03372 whole entry, looked up, the tested form may be a part): as above
# Sequence of Estrogen receptor (Homo sapiens) + Estrogen receptor beta (Homo sapiens) (Q92731 whole entry, looked up, the tested form may be a part): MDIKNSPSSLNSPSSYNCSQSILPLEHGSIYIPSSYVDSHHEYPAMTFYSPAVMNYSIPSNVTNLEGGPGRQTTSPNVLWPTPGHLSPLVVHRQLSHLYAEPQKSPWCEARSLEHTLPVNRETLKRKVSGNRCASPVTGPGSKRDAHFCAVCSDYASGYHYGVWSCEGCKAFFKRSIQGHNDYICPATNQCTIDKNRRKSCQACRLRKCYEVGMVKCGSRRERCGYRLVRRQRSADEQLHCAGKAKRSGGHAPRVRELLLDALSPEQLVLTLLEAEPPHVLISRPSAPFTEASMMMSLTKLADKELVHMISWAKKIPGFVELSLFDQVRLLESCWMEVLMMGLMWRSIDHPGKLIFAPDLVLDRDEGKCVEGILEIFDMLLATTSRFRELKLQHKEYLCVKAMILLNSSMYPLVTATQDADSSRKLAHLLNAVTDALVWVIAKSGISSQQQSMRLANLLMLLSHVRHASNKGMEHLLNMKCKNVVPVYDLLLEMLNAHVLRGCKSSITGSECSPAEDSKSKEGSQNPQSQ
# How it was run: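 Fluorescence intensity readout from a protein-fragment complementation reporter in HEK293T; ER-alpha/ER-beta LBD heterodimer. Dosing 8 h. Gain-of-signal fit relative to DMSO negative control; laser scanning cytometry of whole-well cell population.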
smiles,measurement,setting,value
CC(C1CC1)C(O)(Cn1cncn1)c1ccc(Cl)cc1 (stereo not given),outcome,NCBI gene 100848466,inactive
same,AC50,[1],24.9 µM (active)
CCOP(=S)(OCC)Oc1cc(C)nc(C(C)C)n1,outcome,NCBI gene 100848466,inactive
same,outcome,[2],inactive
C=C(C)[C@H]1Cc2c(ccc3c2O[C@@H]2COc4cc(OC)c(OC)cc4[C@@H]2C3=O)O1,outcome,NCBI gene 100848466,inactive
same,outcome,[2],inactive
CCOC(=O)CC(SP(=O)(OC)OC)C(=O)OCC (stereo not given),outcome,NCBI gene 100848466,inactive
same,outcome,[2],inactive
COc1ccc(C(=CC(=O)N2CCOCC2)c2ccc(Cl)cc2)cc1OC,outcome,[3],inactive
same,outcome,[2],inactive
same,AC50,[1],17.3 µM (active)
CCCSP(=O)(OCC)Oc1ccc(Br)cc1Cl (stereo not given),AC50,NCBI gene 100848466,20.1 µM (active)
same,AC50,[2],16 µM (active)
CCCOCC(=Nc1ccc(Cl)cc1C(F)(F)F)n1ccnc1,outcome,NCBI gene 100848466,inactive
same,AC50,[2],5.88 µM (active)
same,AC50,[1],5.96 µM (active)
CNc1cnn(-c2cccc(C(F)(F)F)c2)c(=O)c1Cl,outcome,NCBI gene 100848466,inactive
same,outcome,[2],inactive
CC(C)N(C(=O)SCC(Cl)=C(Cl)Cl)C(C)C,AC50,NCBI gene 100848466,36.8 µM (active)
same,outcome,[2],inactive
FC(F)C(F)(F)OCC(Cn1cncn1)c1ccc(Cl)cc1Cl (stereo not given),AC50,[3],10.1 µM (active)
same,AC50,NCBI gene 100848466,25 µM (active)
same,AC50,[1],5.47 µM (active)
C#CCC1=C(C)C(OC(=O)C2C(C=C(C)C)C2(C)C)CC1=O (stereo not given),outcome,NCBI gene 100848466,inactive
same,outcome,[2],inactive
same,outcome,[1],inactive
CCOP(=S)(OCC)Oc1ccc2c(C)c(Cl)c(=O)oc2c1,AC50,NCBI gene 100848466,1.01 µM (active)
CNC(=O)ON=C(SC)C(=O)N(C)C,outcome,NCBI gene 100848466,inactive
same,outcome,[2],inactive
same,outcome,[4],inactive
same,outcome,[5],inactive
same,outcome,[6],inactive
same,outcome,[7],inactive
same,outcome,[8],inactive
CCc1cccc(C)c1N(C(=O)CCl)C(C)COC (stereo not given),outcome,NCBI gene 100848466,inactive
same,AC50,[2],12.9 µM (active)
CCCSP(=O)(OCC)SCCC,outcome,NCBI gene 100848466,inactive
same,outcome,[2],inactive
CCOP(=O)(OCC)Oc1cc(C)nc(C(C)C)n1,outcome,NCBI gene 100848466,inactive
C[Si](Cn1cncn1)(c1ccc(F)cc1)c1ccc(F)cc1,AC50,NCBI gene 100848466,25 µM (active)
same,AC50,[1],9.47 µM (active)
CCC(CC)Nc1c([N+](=O)[O-])cc(C)c(C)c1[N+](=O)[O-],AC50,NCBI gene 100848466,40.1 µM (active)
same,outcome,[2],inactive
CCOP(=S)(OCC)Oc1ccc([N+](=O)[O-])cc1,AC50,NCBI gene 100848466,2.23 µM (active)
same,outcome,[2],inactive
CC[C@H](C)[C@H]1O[C@]2(C=C[C@@H]1C)C[C@@H]1C[C@@H](C/C=C(\C)[C@@H](O[C@H]3C[C@H](OC)[C@@H](O[C@H]4C[C@H](OC)[C@@H](NC)[C@H](C)O4)[C@H](C)O3)[C@@H](C)/C=C/C=C3\CO[C@@H]4[C@H](O)C(C)=C[C@@H](C(=O)O1)[C@]34O)O2,AC50,[3],26.4 µM (active)
same,AC50,[2],31 µM (active)
same,outcome,[4],inactive
same,AC50,[1],6.02 µM (active)
same,outcome,[6],inactive
same,outcome,[7],inactive
CCOP(=S)(OCC)SCCSCC,AC50,NCBI gene 100848466,25 µM (active)
same,outcome,[2],inactive
CC(C)[C@H](C(=O)O[C@H](C#N)c1cccc(Oc2ccccc2)c1)c1ccc(Cl)cc1,outcome,NCBI gene 100848466,inactive
C#CC(C)(C)NC(=O)c1cc(Cl)cc(Cl)c1,outcome,NCBI gene 100848466,inactive
same,outcome,[2],inactive
CNC(=O)Oc1cccc2c1OC(C)(C)O2,outcome,[2],inactive
same,outcome,[6],inactive
same,outcome,[7],inactive
CCC(=NOC/C=C/Cl)C1=C(O)CC(C2CCOCC2)CC1=O (stereo not given),outcome,[2],inactive
Cc1cc(C2CC2)nc(Nc2ccccc2)n1,AC50,[2],25 µM (active)
same,outcome,[6],inactive
same,outcome,[7],inactive
same,outcome,[8],inactive
CN(C)[C@@H]1C(=O)C(C(N)=O)=C(O)[C@@]2(O)C(=O)C3=C(O)c4c(O)cccc4[C@@](C)(O)[C@H]3[C@H](O)[C@@H]12,AC50,[1],11.3 µM (active)
O=[N+]([O-])c1cc(C(F)(F)F)c(Cl)c([N+](=O)[O-])c1Nc1ncc(C(F)(F)F)cc1Cl,outcome,[2],inactive
same,outcome,[6],inactive
COP(=O)(OC)SCn1c(=O)oc2cc(Cl)cnc21,outcome,[5],inactive
same,outcome,[6],inactive
COP(=O)(OC)OC(Br)C(Cl)(Cl)Br (stereo not given),outcome,[6],inactive
same,outcome,[7],inactive
CCCCOC(=O)[C@@H](C)Oc1ccc(Oc2ccc(C#N)cc2F)cc1,outcome,[6],inactive
same,outcome,[7],inactive
same,outcome,[8],inactive
CSc1nnc(C(C)(C)C)c(=O)n1N,outcome,[2],inactive
COc1cccc(C(=O)NN(C(=O)c2cc(C)cc(C)c2)C(C)(C)C)c1C,outcome,[2],inactive
CCOP(=O)(NC(C)C)Oc1ccc(SC)c(C)c1 (stereo not given),AC50,[2],16.8 µM (active)
same,AC50,[1],25 µM (active)
CCCCSP(=O)(SCCCC)SCCCC,outcome,[2],inactive
CC1(C(=O)Nc2ccc(O)c(Cl)c2Cl)CCCCC1,outcome,[2],inactive
CCCCN(CC)c1c([N+](=O)[O-])cc(C(F)(F)F)cc1[N+](=O)[O-],outcome,[2],inactive
CCc1cccc(CC)c1N(COC)C(=O)CCl,AC50,[2],9.33 µM (active)
same,AC50,[1],34.6 µM (active)
same,outcome,[6],inactive
CSC1=N[C@@](C)(c2ccccc2)C(=O)N1Nc1ccccc1,AC50,[2],3.63 µM (active)
